# Rows were chosen to be rich in hits. Some 21% of all compounds tested hit in one or more screens of this group.
# Shiga toxin inh = A qHTS for Small Molecule Inhibitors of Shiga Toxin. Vero cells, Shiga toxin protein synthesis inhibition reporter. inhibition, % at 38.7 µM. 9.2% of 290,000 active. AID 2315, 2010; in the data active = inhibition mostly above about 28%, no sharp cut-off; inactive = mostly below about 43%; also: 0% is about no effect
# Cycloheximide cs = Cycloheximide Counterscreen for Small Molecule Inhibitors of Shiga Toxin. 12% of 300,000 active. cell reporter, cycloheximide protein synthesis inhibition counterscreen. max response, %; in the data active = max response mostly above about 13%, no sharp cut-off; inactive = mostly below about 14%; also: read at 38.3 µM for the half of the compounds with a filed dose; 0% is about no effect
# Pf growth 48h = Primary qHTS for delayed death inhibitors of the malarial parasite plastid, 48 hour incubation; Potency, µM (top dose mostly 28.7 µM), without a hit: at the top dose activity change, negative = inhibition, most hits filed as inhibitors; 5.9% of 310,000 active; P. falciparum luciferase growth in erythrocytes, 48 h; also: potency is read from the fitted curve at half-maximal effect; % is scaled to controls: 0 for no effect and ±100 for the full control effect
#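 A one-generation exposure of luciferase-tagged malaria parasites in RPMI 1640/Albumax erythrocyte culture, 37 C and 5% CO2. Inhibition is inferred from decreased luminescence after adding detection reagent.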
# Pf growth 96h = Primary qHTS for delayed death inhibitors of the malarial parasite plastid, 96 hour incubation. P. falciparum luciferase reporter growth, 96 h. Potency, µM (top dose mostly 28.7 µM), without a hit: at the top dose activity change, negative = inhibition, most hits filed as inhibitors. 6.9% of 320,000 active; also: potency is read from the fitted curve at half-maximal effect; % is scaled to controls: 0 for no effect and ±100 for the full control effect
#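 Infected RBCs, 2% Hct / 0.05% parasitemia final; luciferase-reporter P. falciparum; cpd 96 h, 37 C, 5% CO2; luciferase detection reagent; luminescence.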
# Sm TGR inh = qHTS Assay for the Inhibitors of Schistosoma Mansoni Peroxiredoxins. Schistosoma mansoni thioredoxin glutathione reductase (TGR), Q962Y6. Potency, µM (highest dose often 114 µM), for the others: at the top dose activity change, negative = inhibition, usual class: inhibitors. purified TGR, DTNB reduction, TNB absorbance 405 nm. 3% of 360,000 active; also: potency is read from the fitted curve at half-maximal effect; % is scaled to controls: 0 for no effect and ±100 for the full control effect; nearly all actives have a fitted effect of over 60% in size
#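 Kinetic colorimetric format: TGR-catalysed, NADPH-driven DTNB reduction monitored via TNB absorbance. Enzyme dispensed at 20 nM; compound exposure 15 min at room temperature before reaction start.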
# NS1 function inh = qHTS Assay for Inhibitors of Influenza NS1 Protein Function | Potency, µM (titrated, usually from 46.1 µM), for the others: at the highest dose activity, positive = more growth | 0.4% of 270,000 active; calls by dose curve; also: potency is read from the fitted curve at half-maximal effect; actives are rising curves; nearly all actives have a fitted effect of over 50% in size
#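 Recovery from NS1-induced slow growth read by OD600 in budding yeast switched to galactose assay medium (pH 6.0, -URA) at 1:100 dilution. Compound 23 nl per well; the matching strain lacking NS1 serves as control.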
# * marks the source's active call; other numbers are inactive results; ? = inconclusive; · = no result shown; [ ] = dose if it differs, or a comment. Unless noted, calls follow the shape of the dose curve; as a rule, active = well fitted curve in the direction sought with a large enough effect; inconclusive = small, poorly fitted or top-dose-only effect, or another doubt; inactive = no such curve, though single readings can be large; an effect the other way counts as inactive or inconclusive.
SMILES,Shiga toxin inh,Cycloheximide cs,Pf growth 48h,Pf growth 96h,Sm TGR inh,NS1 function inh
CC1=C(C(=O)OCc2ccccc2)C(c2cccc([N+](=O)[O-])c2)NC(=O)N1CCCCCC(=O)O (stereo unspecified),-18,-4,?,10µM*,-7%,-1%
Cc1ccc(CCC(=O)Nc2ccc(Br)cc2)o1,15,18*,34%,?,-24%,-23%
Cc1ccc2nc(-c3ccc(NC(=O)CN4CCN(c5ccccn5)CC4)cc3)sc2c1,90*,29*,81%,90%,-2%,1%
C/C(=C\C(=S)Nc1ccccc1)Nc1ccc2ccccc2c1,143*,74*,9.3µM*,?,-16%,-45%
Cc1cccc(OCC(=O)NC(C)C(=O)N/N=C/c2c(OCc3ccccc3)ccc3ccccc23)c1 (stereo unspecified),14,6,6.6µM*,·,3%,0%
CC(=O)c1c(C)[nH]c(C(=O)Nc2ccc(F)c(F)c2F)c1C,71*,6,13µM*,?,-1%,-7%
O=c1c2ccccc2cnn1-c1nc2ccccc2s1,·,·,·,·,·,3%
CCN(CC)CCn1c2c(c(SCC(=O)Nc3ccc4c(c3)OCCO4)nc1=O)CCCC2,·,·,?,2.9µM*,?,·
Cc1ccc2c(c1)COc1c3ccc(C(=O)N[C@@H](C)CO)cc3nn1-2,53*,42*,218%,21%,19%,-2%
CC(Oc1ccc(-c2ccccc2)c(F)c1)c1ccn(S(=O)(=O)c2ccc(Br)cc2)n1 (stereo unspecified),23,-2,?,10µM*,-1%,17%
Cc1cc(=O)[nH]c(NCCO)n1,-23,-2,-9%,3%,-12%,·
COc1cc(C(=S)N2CCCC2)ccc1OS(=O)(=O)c1ccc(NC(C)=O)cc1,31,3,2.1µM*,126%,-2%,·
CCN1C(=O)[C@H]2[C@@H](c3ccc(-c4ccc(F)cc4)c(OC)c3)N[C@@](CC(C)C)(C(=O)OC)[C@H]2C1=O,·,·,2.3µM*,2.6µM*,40µM*,·
CCn1c(C)nc2cc(C(=O)NNC(=S)Nc3ccc(Cl)cc3Cl)ccc21,11,16*,0%,?,-13%,7%
O=C(Nc1ccc2oc(=O)ccc2c1)c1ccc(-c2cccc([N+](=O)[O-])c2)o1,62,11,4.1µM*,?,50µM*,4%
COc1ccc(N/C=C(\C(C)=O)c2ccc(OC)c(OC)c2)cc1OC,-22,-1,?,-41%[5.75 µM],-8%,·
COc1ccc(C)cc1N(CC(=O)N/N=C/c1ccc2c(c1)OCO2)S(C)(=O)=O,-10,1,-4%,2%,-1%[57.1 µM],-6%
O=C(O)[C@@H](Cc1c[nH]c2ccccc12)C(=O)NO,·,·,·,·,·,17%
O=C(Nc1ccc(Cl)cc1)Nc1nccs1,47*,30*,56%,61%,-30%,-69%
CC(C)c1ccc(/C=C2\SC(=O)N(CC(=O)NC3CCS(=O)(=O)C3)C2=O)cc1 (stereo unspecified),76*,36*,84%,47%,0%,14%
CN(CC(=O)Nc1cc(S(=O)(=O)N2CCCC2)ccc1Cl)Cc1ccc2c(c1)OCO2,·,·,8.3µM*,?,-17%,·
COc1ccccc1NS(=O)(=O)c1cc(NC(=O)c2cccs2)ccc1N1CCOCC1,-5,-2,9.3µM*,?,10%,-49%
CCCCc1c(C)c2cc(C)ccc2[nH]c1=O,18,-3,·,-29%,2%,-24%
Cc1ccccc1OCCSc1nc2ccc(NC(=O)c3cccs3)cc2s1,·,·,·,·,3%,·
Cc1ccccc1C(=O)Nc1ccc2c(c1)OCO2,70,30*,194%,·,-3%,-16%
SMILES,Shiga toxin inh,Cycloheximide cs,Pf growth 48h,Pf growth 96h,Sm TGR inh,NS1 function inh
CCOc1ccc(N=C2NC(=O)S/C2=C\c2ccc(N(C)C)cc2)cc1,59*,22*,82%,98%,1%,-30%
CC1CCN(S(=O)(=O)c2ccc3nc(N4CCN(c5ccccc5)CC4)ccc3c2)CC1,17,-7,-3%,10µM*,-3%,-2%
Cc1nn2c(=O)cc(COc3ccc(/C=C(\C#N)C(=O)Nc4ccccc4)cc3Cl)nc2s1,·,·,·,·,4%,·
Cc1ccc(C(=O)CCC2CCCCC2=O)cc1 (stereo unspecified),101*,33*,·,140%,6%,6%
COc1ccc(OC)c(C2c3c(-c4ccc(Br)cc4)n[nH]c3C(=O)N2c2ccc(Cl)cc2)c1 (stereo unspecified),·,·,·,·,8%,·
Cc1cc(Nc2ccc(Cl)cc2)nc(N)n1,63*,68*,?,2.6µM*,-30%,7%
CN(C)CCCO[C@H]1C([C@H](O)CO)O[C@@H]2OC(C)(C)O[C@@H]21 (stereo partly specified),·,·,·,·,·,1%
O=C(Nc1ccccc1)N1CCN(c2ncccn2)CC1,-3,9,-16%,6%,-1%,-3%
O=C(OCC#CCSc1nnc(-c2ccccc2)o1)c1ccco1,29,7,47%,-22%[5.75 µM],0%,-97%
CCOC(=O)/C=C/C(=O)Nc1ccc(Oc2ccccc2)cc1,-15,10,0%,27%,?,-42%
CCC1C(=NO)C(CC)C(c2ccccc2)NC1c1ccccc1 (stereo unspecified),-18,8,12µM*,-29%,·,-10%
Cc1cccc(OCC(=O)NC(Cc2ccccc2)C(=O)O)c1 (stereo unspecified),-12,-6,17%,14%,-3%,7%
CCOC(=O)c1[nH]c2ccc(OC)cc2c1NC(=O)CN1CCN(c2ccccn2)CC1,-4,1,-14%,-19%,-22%,5%
CC1=C(C(=O)OCCNC(=O)c2ccccc2O)C(c2ccccc2[N+](=O)[O-])C(C(=O)OCC2CCCO2)=C(C)N1 (stereo unspecified),-14,-5,?,5.2µM*,-2%,19%
Cc1cccc(NC(=O)c2cc(-c3ccco3)nc3ccccc23)n1,95*,16*,-16%,20%,20µM*,-1%
Cc1cc(C(c2ccc(C)o2)c2ccc(C)o2)c(O)c([N+](=O)[O-])c1,14,-3,·,-12%,45µM*,?
O[C@@H](c1cc(C(F)(F)F)nc2c(Cl)cc(Cl)cc12)C1CCCCN1 (stereo partly specified),·,·,·,·,·,-3%
CCn1c(SC(C)C(=O)NC2CCCC2)nc2cc(S(N)(=O)=O)ccc21 (stereo unspecified),·,·,?,8%,-9%,·
O=C(c1cnc(N2CCOCC2)c2ccccc12)N1CCN(c2ccccc2F)CC1,·,·,·,·,4%,·
CCOC(=O)C(CC)(CC)C(=O)/C=C/c1ccc(Br)cc1,1,0,15µM*,?,12%,-17%
O=C(Nc1ccc(SC(F)F)cc1)C1CC(=O)N(Cc2ccccc2)C1 (stereo unspecified),26*,15*,?,?,-3%,7%

# Bioassay records (PubChem BioAssay)
